mHTT CaM bind: mHTT-calmodulin interaction abrogation; AlphaScreen His-mHTT/GST-CaM binding, luminescence; inhibition, % at 15 µM; actives 3.6% (n = 190,000); P42858;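 note: 0% = both proteins with DMSO and 100% = one protein alone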
Target sequence (P42858 whole entry, looked up, stated change not applied): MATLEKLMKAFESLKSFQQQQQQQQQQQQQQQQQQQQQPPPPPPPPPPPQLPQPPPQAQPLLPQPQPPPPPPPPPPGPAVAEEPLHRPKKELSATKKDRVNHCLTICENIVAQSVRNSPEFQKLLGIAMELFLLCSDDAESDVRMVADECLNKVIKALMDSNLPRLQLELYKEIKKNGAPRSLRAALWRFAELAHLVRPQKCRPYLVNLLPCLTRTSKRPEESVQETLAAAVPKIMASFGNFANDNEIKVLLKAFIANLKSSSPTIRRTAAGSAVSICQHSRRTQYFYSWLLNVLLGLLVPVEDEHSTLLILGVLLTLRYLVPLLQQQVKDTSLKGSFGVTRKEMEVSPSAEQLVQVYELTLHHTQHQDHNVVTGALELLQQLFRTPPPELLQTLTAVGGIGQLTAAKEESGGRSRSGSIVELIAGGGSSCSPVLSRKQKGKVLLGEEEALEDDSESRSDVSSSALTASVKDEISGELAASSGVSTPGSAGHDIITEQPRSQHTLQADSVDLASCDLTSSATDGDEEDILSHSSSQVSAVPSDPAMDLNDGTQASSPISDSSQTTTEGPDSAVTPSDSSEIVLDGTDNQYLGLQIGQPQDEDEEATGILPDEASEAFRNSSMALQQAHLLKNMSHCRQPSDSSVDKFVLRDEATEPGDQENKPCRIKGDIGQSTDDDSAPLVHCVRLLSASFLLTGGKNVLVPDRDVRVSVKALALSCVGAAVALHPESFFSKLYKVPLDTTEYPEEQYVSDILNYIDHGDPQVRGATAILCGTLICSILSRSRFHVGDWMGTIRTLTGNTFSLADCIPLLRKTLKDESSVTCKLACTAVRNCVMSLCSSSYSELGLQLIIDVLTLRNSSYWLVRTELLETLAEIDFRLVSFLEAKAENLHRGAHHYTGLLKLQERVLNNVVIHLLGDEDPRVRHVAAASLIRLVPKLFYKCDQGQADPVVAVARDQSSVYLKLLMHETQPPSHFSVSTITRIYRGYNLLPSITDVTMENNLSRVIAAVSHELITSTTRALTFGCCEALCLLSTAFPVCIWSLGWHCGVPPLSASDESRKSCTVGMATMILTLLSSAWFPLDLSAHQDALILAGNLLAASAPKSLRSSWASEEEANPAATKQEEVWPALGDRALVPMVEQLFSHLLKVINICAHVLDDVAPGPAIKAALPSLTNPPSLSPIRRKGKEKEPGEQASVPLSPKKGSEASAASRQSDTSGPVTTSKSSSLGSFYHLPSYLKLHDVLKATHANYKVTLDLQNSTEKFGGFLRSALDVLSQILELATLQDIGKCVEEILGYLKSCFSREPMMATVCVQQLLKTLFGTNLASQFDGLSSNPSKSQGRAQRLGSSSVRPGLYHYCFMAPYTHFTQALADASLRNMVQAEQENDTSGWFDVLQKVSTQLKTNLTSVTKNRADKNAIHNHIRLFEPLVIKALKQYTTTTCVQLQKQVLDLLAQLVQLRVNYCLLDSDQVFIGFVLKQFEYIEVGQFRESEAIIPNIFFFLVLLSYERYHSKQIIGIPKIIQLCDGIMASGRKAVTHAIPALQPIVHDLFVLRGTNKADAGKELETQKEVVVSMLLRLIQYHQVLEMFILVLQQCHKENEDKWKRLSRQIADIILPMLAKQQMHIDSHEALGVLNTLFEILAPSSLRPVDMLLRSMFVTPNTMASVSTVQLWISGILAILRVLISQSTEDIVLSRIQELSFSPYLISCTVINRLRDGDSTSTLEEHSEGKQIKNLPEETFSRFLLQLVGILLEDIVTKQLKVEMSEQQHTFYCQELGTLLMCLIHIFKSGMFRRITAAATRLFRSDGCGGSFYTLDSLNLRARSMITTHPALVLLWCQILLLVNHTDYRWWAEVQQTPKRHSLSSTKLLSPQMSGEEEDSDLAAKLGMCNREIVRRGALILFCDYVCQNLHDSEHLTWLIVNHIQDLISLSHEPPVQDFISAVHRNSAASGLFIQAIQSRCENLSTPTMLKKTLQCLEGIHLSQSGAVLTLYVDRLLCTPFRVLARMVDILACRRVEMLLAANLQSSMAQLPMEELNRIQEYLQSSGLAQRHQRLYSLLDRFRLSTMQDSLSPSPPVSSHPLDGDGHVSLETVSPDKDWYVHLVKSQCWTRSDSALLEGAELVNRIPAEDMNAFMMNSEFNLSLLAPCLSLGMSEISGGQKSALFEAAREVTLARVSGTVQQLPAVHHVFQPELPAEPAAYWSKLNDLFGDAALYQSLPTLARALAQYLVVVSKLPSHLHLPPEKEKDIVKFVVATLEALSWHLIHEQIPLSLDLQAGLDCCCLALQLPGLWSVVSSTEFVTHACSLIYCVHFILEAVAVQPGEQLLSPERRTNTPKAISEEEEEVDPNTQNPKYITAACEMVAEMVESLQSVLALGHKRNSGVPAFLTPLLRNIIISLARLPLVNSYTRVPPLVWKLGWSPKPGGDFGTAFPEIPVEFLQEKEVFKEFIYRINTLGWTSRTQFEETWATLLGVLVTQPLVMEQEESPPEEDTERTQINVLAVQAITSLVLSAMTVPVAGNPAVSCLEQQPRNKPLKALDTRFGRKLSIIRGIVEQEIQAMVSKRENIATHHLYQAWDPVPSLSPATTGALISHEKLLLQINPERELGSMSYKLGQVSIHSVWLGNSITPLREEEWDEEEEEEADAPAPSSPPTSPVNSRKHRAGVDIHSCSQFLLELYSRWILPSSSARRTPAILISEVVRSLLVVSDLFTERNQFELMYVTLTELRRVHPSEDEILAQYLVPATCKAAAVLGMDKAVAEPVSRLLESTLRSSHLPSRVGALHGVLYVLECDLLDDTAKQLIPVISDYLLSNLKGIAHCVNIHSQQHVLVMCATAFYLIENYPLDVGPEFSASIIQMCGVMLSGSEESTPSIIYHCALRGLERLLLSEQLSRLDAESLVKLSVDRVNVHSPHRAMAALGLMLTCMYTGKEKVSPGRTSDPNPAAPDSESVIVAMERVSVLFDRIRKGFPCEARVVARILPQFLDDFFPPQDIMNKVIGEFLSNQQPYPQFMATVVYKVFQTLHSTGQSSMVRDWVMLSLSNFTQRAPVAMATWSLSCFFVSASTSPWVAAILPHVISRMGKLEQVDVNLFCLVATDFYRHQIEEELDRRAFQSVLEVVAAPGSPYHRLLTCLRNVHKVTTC
Pf apPOL inh: Pf-apPOL DNA polymerase inhibition; Recombinant Pf-apPOL, molecular beacon fluorescence, 1.5 h; inhibition, % at 10 µM; actives 0.25% (n = 210,000)
* = called active by the depositor. Many of the other results were omitted from the sample, so hits are more common in it than they were. Cut-off read from the data, not from the text of the source: active = inhibition above about 50%; inactive = the rest.

NC(=S)N1N=C(c2ccccc2)CC1c1ccccc1 (centres undefined) was read as mHTT CaM bind 7.
O=C(NCCc1csc(C2CCN(C(=O)c3ccco3)CC2)n1)C1CCC1 was read as mHTT CaM bind 11 and Pf apPOL inh -3.
For O=C(NCCc1ccccn1)c1cccc(N2CCNC(c3ccccc3)C2)n1 (centres undefined) the results were mHTT CaM bind 16 and Pf apPOL inh -17.
Screening O=C1CN(C(=O)c2ccccc2C(F)(F)F)C(c2ccccc2)c2cc(Cl)ccc2N1 (centres undefined) returned mHTT CaM bind 38 and Pf apPOL inh -3.
For CC[C@@H]1C(=O)[C@H](Cc2ccccc2)[C@H]2CCCC(=O)N3CC[C@@H]1[C@@H]23 the results were mHTT CaM bind 17 and Pf apPOL inh -1.
For Cc1ccc(-c2nnc(N3CCC(C(=O)Nc4ccc5c(c4)OCCO5)CC3)o2)cc1 the results were mHTT CaM bind 38 and Pf apPOL inh -9.
`CCOc1cc(/C=C(\C#N)c2nc3ccc(C)cc3[nH]2)cc(I)c1O` gave mHTT CaM bind 80* and Pf apPOL inh -1.
CCN(C)c1nc(-c2cccc(F)c2)c2c(N)n(-c3cc(F)ccc3F)nc2n1 was read as mHTT CaM bind 54* and Pf apPOL inh 0.
For O=C(NCCc1ccccc1)N1CCCC1c1ccc(Cl)cc1 (centres undefined) the results were mHTT CaM bind 0 and Pf apPOL inh -4.
Screening CCN1C(=O)Cc2ccccc2C1C(=O)N1CCN(c2cccc(Cl)c2)CC1 (centres undefined) returned mHTT CaM bind 5 and Pf apPOL inh 3.
For O=C1c2ccccc2C(=O)c2c1oc1c3c(ccc21)OCN(Cc1ccccc1)C3 the results were mHTT CaM bind 11 and Pf apPOL inh 14.
Screening Cc1ccc(C2CC(C(F)(F)F)n3ncc(C(=O)Nc4ccccc4C)c3N2)cc1 (centres undefined) returned mHTT CaM bind 18 and Pf apPOL inh 0.
For COc1ccc(OC)c(C=C2Oc3c(ccc(O)c3CN3CCCC(C)C3)C2=O)c1 (centres undefined) the results were mHTT CaM bind 13 and Pf apPOL inh -9.
`CC(=O)NC(CCS(C)(=O)=O)C(=O)Nc1cc(F)ccc1F` (centres undefined) gave mHTT CaM bind 3 and Pf apPOL inh -3.
For Cc1ccc(C2=NNC3(S2)C(=O)Nc2ccccc23)cc1 (centres undefined) the results were mHTT CaM bind 99* and Pf apPOL inh 1.
Clc1ccc(C2=CSC(c3ccccc3)=NN2)cc1 was read as mHTT CaM bind 6 and Pf apPOL inh -15.
COc1c(O)ccc(C2Oc3ccccc3C3CC(c4cccs4)=NN32)c1[N+](=O)[O-] (centres undefined) was read as mHTT CaM bind 55* and Pf apPOL inh 0.
COc1ccc(N2CCN(Cc3nc4cc(C)c(C)cc4[nH]c3=O)CC2)cc1 was read as mHTT CaM bind 2 and Pf apPOL inh 1.
`COc1ccc(CN(CCC2(C(C)C)CCOC(C)(C)C2)C(C)=O)cc1OC` (centres undefined) gave mHTT CaM bind 15 and Pf apPOL inh 0.
`O=C(Nc1cnc(N2CCCCC2)nc1)c1ccc(Br)o1` gave mHTT CaM bind -6 and Pf apPOL inh -2.
For CCN1CCCc2cc(C(=O)NCc3ccccc3OC)sc21 the results were mHTT CaM bind 22 and Pf apPOL inh -6.
`CCN(CC)C(=O)CC(c1ccc(OC)cc1)c1c(OC)cc(OC)c2ccc(=O)oc12` (centres undefined) gave mHTT CaM bind 32 and Pf apPOL inh -1.
Screening Cc1ccc([N+](=O)[O-])cc1S(=O)(=O)NCc1ccccn1 returned mHTT CaM bind -4 and Pf apPOL inh -8.
For O=C(O)C1CSC(c2cc(Br)ccc2O)N1 (centres undefined) the results were mHTT CaM bind 56* and Pf apPOL inh 8.
COc1ccc(S(=O)(=O)n2cc([N+](=O)[O-])cn2)cc1OC was read as mHTT CaM bind 100* and Pf apPOL inh -8.
Cc1cccc(-c2nc3n(n2)C(c2ccc(O)cc2)C2=C(CC(C)(C)CC2=O)N3)c1 (centres undefined) was read as mHTT CaM bind 7 and Pf apPOL inh -2.
Screening COc1ccc(C)cc1NCc1ccccc1[N+](=O)[O-] returned mHTT CaM bind 77* and Pf apPOL inh -2.
For Cc1ccc(C(=O)N2CCCC(c3ccnc(Nc4ccccc4)n3)C2)s1 (centres undefined) the results were mHTT CaM bind 61* and Pf apPOL inh -2.
Screening O=C(c1ccccc1)N1CCC(n2nc(-c3ccsc3)ccc2=O)CC1 returned mHTT CaM bind 99* and Pf apPOL inh -3.
`CC(C)(C)c1cc(C(c2ccccn2)N2CCCCC2)cc(C(C)(C)C)c1O` (centres undefined) gave mHTT CaM bind 77* and Pf apPOL inh -5.
O=C(c1n[nH]c2c1CCCC2)N1CCc2c(nc3cc(-c4ccccc4Cl)[nH]n3c2=O)C1 was read as mHTT CaM bind 59* and Pf apPOL inh -4.
Oc1ccccc1-c1cc(C(F)(F)C(F)F)on1 was read as mHTT CaM bind -13 and Pf apPOL inh -2.
For Cc1ccc(C(O)CNC(=O)Nc2ccccc2Cl)o1 (centres undefined) the results were mHTT CaM bind -17 and Pf apPOL inh -4.
`CCCCc1ccc(NC(=O)N2CC3CC(NS(C)(=O)=O)C2C3)cc1` (centres undefined) gave mHTT CaM bind 15 and Pf apPOL inh -3.
Screening O=C(NCCc1nnc2ccc(SCc3ccccn3)nn12)c1ccccc1 returned mHTT CaM bind -22 and Pf apPOL inh -2.
Screening CC1CCC2(CC1)N=C(c1ccccc1)C(=O)N2CC(=O)Nc1ccc(F)c(F)c1 (centres undefined) returned mHTT CaM bind 76* and Pf apPOL inh -7.
O[C@H]1CN(CC2CCCCC2)[C@@H](c2ccc(Cl)cc2)C[C@@H]1n1cc(C2CC2)nn1 was read as mHTT CaM bind 54* and Pf apPOL inh -4.
Cc1ccc(NC(=O)Cn2ccc3c(=O)[nH]ccc32)cc1C was read as mHTT CaM bind 16 and Pf apPOL inh 31.
N#CC1=C(N)Oc2n[nH]c(-c3ccccn3)c2C1c1ccc2c(c1)OCO2 (centres undefined) was read as mHTT CaM bind 62* and Pf apPOL inh 10.
`O=C(Nc1ccccc1)C1CCN(c2nc3ccsc3c(=O)n2-c2ccccc2)CC1` gave mHTT CaM bind 8 and Pf apPOL inh -1.
`COc1cc(OC)c(CNc2ccc(F)c(F)c2)cc1Br` gave mHTT CaM bind 10 and Pf apPOL inh 8.
Cc1ccc(Cn2cc(CCC(=O)NCc3ccccn3)c3ccccc32)cc1 was read as mHTT CaM bind 78* and Pf apPOL inh -18.
`COc1ccc(-c2cc(C(F)(F)C(F)F)on2)cc1` gave mHTT CaM bind -21.
`COc1ccc(-c2c3c(=O)n(C)c(=O)n(C)c3cn2-c2ccccc2OC)cc1` gave mHTT CaM bind 15 and Pf apPOL inh 78*.
Screening O=c1[nH]c(SC2C=CCCC2)nc2sc3c(c12)CCCC3 (centres undefined) returned mHTT CaM bind -2 and Pf apPOL inh -6.
`CCOC(=O)C1CCN(C(=O)C2CCCN(c3cn[nH]c(=O)c3)C2)CC1` (centres undefined) gave mHTT CaM bind 4 and Pf apPOL inh -2.
`COc1ccc2c(c1OC)C(=O)OC2Nc1ccc(C(=O)O)c(O)c1` (centres undefined) gave mHTT CaM bind 9 and Pf apPOL inh 4.
For COc1cccc(/C=C2\N=C(c3ccc(Cl)c(Cl)c3)OC2=O)c1 the results were mHTT CaM bind 30 and Pf apPOL inh 3.
COc1cccc(C(=O)N2CCC(c3nc(-c4ccc(NC(C)=O)cc4)no3)CC2)c1 was read as mHTT CaM bind -1 and Pf apPOL inh -5.
For O=C1CCCC(=O)N1CCS(=O)(=O)N1CC(c2nc(C3CC3)no2)C1 the results were mHTT CaM bind -14 and Pf apPOL inh -7.

Screening results from PubChem.
